Records with an inconclusive call do not appear. Activity calls are given as the source filed them. Rule for the calls, unless noted: active = hit-call score of the fitted dose curve at least 0.9, where 1 is the maximum; inactive = score below 0.9.
Columns and labels:
[1] = CCTE_Shafer_MEA_dev_correlation_coefficient_mean: CCTE's Neural Network Formation Assay for Mean Correlation Coefficient, Shafer Lab (AID 2284093)
How it was run: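 Extracellular firing from rat cortical networks on 48-well MEAs, DMSO-referenced, negative fitting direction. Compound present from plating to DIV12; mean pairwise correlation per well integrated over DIV5–12 recordings by trapezoidal AUC.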

[2] = UKN2_HCS_IMR90_neural_migration: University of Konstanz (UKN) Leist Lab Neural Crest Cell Migration Assay in human induced IMR90 Pluripotent Stem Cells (UKN2) (AID 2284204); conditions: actives raise or lower the signal
How it was run: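 Stopper-exclusion migration (cMINC), human iPSC-derived neural crest cells; N2-S + EGF/FGF; compound added 24 h post-stopper removal, 24 h exposure. Readout: calcein-AM/Hoechst 30 min, HCS fluorescence imaging; bidirectional fitting, DMSO baseline.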

[3] = UKN4_HCS_LUHMES_neurite_outgrowth: University of Konstanz (UKN) Leist Lab Neurite Outgrowth Assay in human LUHMES cells (UKN4) (AID 2284206); conditions: actives raise or lower the signal
How it was run: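 Human LUHMES cells were differentiated for two days, replated and treated with chemicals for 24 h. Neurite outgrowth was quantified as calcein-stained neurite area by HCS imaging, fitted bidirectionally relative to DMSO.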

[4] = IUF_NPC1b_proliferation_BrdU_72hr: Leibniz Research Institute for Environmental Medicine (IUF) 72-hour Neural Progenitor Cell Bromodeoxyuridine (BrdU) Proliferation Assay (NPC1b) (AID 2284207)
How it was run: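 Luminescent BrdU ELISA measured DNA synthesis during the last 16 h of a 72 h exposure of primary human neural progenitor spheres grown with EGF and FGF. Signal was fitted relative to DMSO controls.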

[5] = IUF_NPC1a_proliferation_area_72hr: Leibniz Research Institute for Environmental Medicine (IUF) 72-hour Neural Progenitor Cell Proliferation Area Assay (NPC1a) (AID 2284208)
How it was run: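 hNPC spheres (human fetal cortex, GW 16-19), one per poly-Hema U-bottom well; EGF+FGF medium; dosed day 0, no re-dosing; 72 h, 37C, 5% CO2; phase-contrast sphere area; DMSO = baseline; minus-GF = positive ctrl.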

[6] = IUF_NPC1_viability_72hr: Viability Assessment at 72 hours in the Leibniz Research Institute for Environmental Medicine (IUF) Neural Progenitor Cell Proliferation Assay (NPC1) (AID 2284209)
How it was run: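 Spheres of primary human neural progenitors were plated singly in proliferation medium and treated for 72 h. Mitochondrial reduction of resazurin was then measured by fluorescence and analysed against DMSO controls.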

[7] = CCTE_Mundy_HCI_Cortical_Synap_Neur_Matur_NeuriteSpotCountPerNeuriteLength: CCTE's Synaptogenesis and Neurite Maturation Assay in rat cortical cells for Neurite Spot Count per Neurite Length, Mundy Lab (AID 2284210)
How it was run: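 Read-out: synaptophysin puncta counted along MAP2-stained neurites, normalised to neurite length, by automated high-content imaging. Rat cortical cells; AraC DIV 5; chemical dosing DIV 7; termination DIV 12. DMSO baseline.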

[8] = CCTE_Mundy_HCI_Cortical_NOG_NeuriteLength: CCTE's Neurite Outgrowth Assay in rat cortical cells for Neurite Length, Mundy Lab (AID 2284213);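 note: neurites imaged about 48 to 50 h after chemical exposure began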
How it was run: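 First, rat primary cortical cells were plated and, 2 h later, given test chemical as a 1/10 dilution. Finally, βIII-tubulin immunostaining enabled automated imaging of neurite length.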

[9] = CCTE_Mundy_HCI_Cortical_Synap_Neur_Matur_NeuriteSpotCountPerNeuron: CCTE's Synaptogenesis and Neurite Maturation Assay in rat cortical cells for Neurite Spot Count per Neuron Count, Mundy Lab (AID 2284215)
How it was run: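 Read-out: neurite-associated synaptophysin puncta per neuron, imaged by high-content analysis after MAP2, synaptophysin and Hoechst staining. Rat primary cortical cultures, dosed DIV 7 through DIV 12; DMSO served as baseline.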

[10] = CCTE_Mundy_HCI_hN2_NOG_NeuriteCount: CCTE's Neurite Outgrowth Assay in human hN2 cells for Neurite Count, Mundy Lab (AID 2284219; active = hit-call score of the fitted dose curve at least 0.9, where 1 is the maximum)
How it was run: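 In this morphology assay, hNP1-derived neurons received test chemical 2 h post-plating and were fixed two days later in warm paraformaldehyde/sucrose containing Hoechst 33342. Neurites, labelled by rabbit anti-βIII-tubulin (1:800) and Alexa Fluor-488 (1:500), were counted automatically.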

[11] = CCTE_Mundy_HCI_hN2_NOG_NeuriteLength: CCTE's Neurite Outgrowth Assay in human hN2 cells for Neurite Length, Mundy Lab (AID 2284220; active = hit-call score of the fitted dose curve at least 0.9, where 1 is the maximum)
How it was run: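 Read-out is neurite length from high-content imaging of βIII-tubulin/Alexa Fluor-488-labelled neurons, referenced to DMSO controls.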

[12] = CCTE_Mundy_HCI_hN2_NOG_NeuronCount: CCTE's Neurite Outgrowth Assay in human hN2 cells for Neuron Count, Mundy Lab (AID 2284221; active = hit-call score of the fitted dose curve at least 0.9, where 1 is the maximum)
How it was run: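 Read-out is the number of betaIII-tubulin-positive neurons imaged by automated high-content analysis, with DMSO as negative control.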

[13] = CCTE_Mundy_HCI_Cortical_Synap_Neur_Matur_CellBodySpotCount: CCTE's Synaptogenesis and Neurite Maturation Assay in rat cortical cells for Cell Body Spot Count, Mundy Lab (AID 2284223)
How it was run: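 Read-out: cell body-associated synaptophysin puncta per neuron, imaged after MAP2, synaptophysin and Hoechst staining. Rat cortical cells, AraC DIV 5, chemical dosing DIV 7, fixation DIV 12. Activity fitted in positive direction relative to DMSO baseline.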

[14] = UKN4_HCS_LUHMES_cell_viability: Viability Assessment in the University of Konstanz (UKN) Leist Lab Neurite Outgrowth Assay in human LUHMES cells (UKN4) (AID 2284232)
How it was run: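 Cells switched to differentiation medium at day 0, replated on day 2 in medium lacking cAMP and GDNF, and compound-treated once attached. Live staining began 23.5 h later, imaging followed at 24 h.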

[15] = UKN2_HCS_IMR90_cell_viability: Viability Assessment in the University of Konstanz (UKN) Leist Lab Neural Crest Cell Migration Assay in human induced IMR90 Pluripotent Stem Cells (UKN2) (AID 2284233);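 note: cells exposed to compound for 24 h after a 24 h migration phase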
How it was run: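 Viability read as calcein-AM fluorescence by high-content imaging, Hoechst co-stain, 30 min. Human iPSC (IMR90) neural crest cells had migrated 24 h into stopper-defined gaps before 24 h chemical exposure. Fitted bidirectionally relative to DMSO.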

[16] = CCTE_Mundy_HCI_Cortical_NOG_NeuronCount: CCTE's Neurite Outgrowth Assay in rat cortical cells for Neuron Count, Mundy Lab (AID 2284236; active = hit-call score of the fitted dose curve at least 0.9, where 1 is the maximum;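 note: neurons counted by imaging betaIII-tubulin and Hoechst stained cortical cells; cells exposed to compound for about 48 hours before fixation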)
How it was run: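 Read-out: neuron number by high-content imaging of betaIII-tubulin (Alexa Fluor-488) and Hoechst-labelled rat primary cortical cells.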

[17] = CCTE_Mundy_HCI_Cortical_Synap_Neur_Matur_NeuronCount: CCTE's Synaptogenesis and Neurite Maturation Assay in rat cortical cells for Neuron Count, Mundy Lab (AID 2284242; active = hit-call score of the fitted dose curve at least 0.9, where 1 is the maximum)
How it was run: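 Cortical cells from rat are plated, treated with AraC at DIV 5, and exposed to test chemicals with a media change at DIV 7. At DIV 12 they are fixed and immunostained (MAP2, synaptophysin), and imaged neuron counts are compared against DMSO controls.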

[18] = IUF_NPC2c_oligodendrocyte_migration_120hr: Leibniz Research Institute for Environmental Medicine (IUF) 120-hour Neural Progenitor Cell Migration Assay for Oligodendrocyte Migration (NPC2c) (AID 2284297);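 note: O4-positive oligodendrocyte migration distance divided by radial glia migration distance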
How it was run: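 hNPC spheres (GW 16-19 cortex), PDL/laminin, DMEM/F12 3:1 + 1% N2, 37C. Dosing day 0–5, half feed day 3, DMSO ≤0.1%. Fixed 120 h; O4 ICC + Hoechst, HCI. Readout: mean oligodendrocyte distance from sphere edge / radial glia distance.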

[19] = IUF_NPC2a_radial_glia_migration_120hr: Leibniz Research Institute for Environmental Medicine (IUF) 120-hour Neural Progenitor Cell Migration Assay for Radial Glia Migration (NPC2a) (AID 2284298)
How it was run: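 Hoechst-stained nuclei imaged at 120 h; algorithm maps sphere core by densest nuclei, sets migration edge at density threshold, gives radial glia migration distance (um) per well vs DMSO. hNPC spheres (0.3 mm), PDL/laminin, DMEM/F12 3:1 + 1% N2.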

[20] = IUF_NPC2a_radial_glia_migration_72hr: Leibniz Research Institute for Environmental Medicine (IUF) 72-hour Neural Progenitor Cell Migration Assay for Radial Glia Migration (NPC2a) (AID 2284299)
How it was run: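 Single 0.3 mm neurospheres were plated per well in N2 differentiation medium and exposed from the start of differentiation. After 72 hours, brightfield images were taken and radial glia migration from the sphere core edge was measured manually in four directions, averaged per well.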

[21] = IUF_NPC3_neuronal_differentiation_120hr: Leibniz Research Institute for Environmental Medicine (IUF) 120-hour Neuronal Differentiation Assay (NPC3) (AID 2284301)
How it was run: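 hNPC spheres, PDL/laminin, DMEM/F12 3:1 + 1% N2, 37C, 5% CO2; 7 concentrations + solvent control, 5 d exposure, half-change day 3. Fix 120 h; TUBB3/Hoechst ICC, CNN neuron calling; % neurons vs nuclei, DMSO-normalized.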

[22] = IUF_NPC4_neurite_length_120hr: Leibniz Research Institute for Environmental Medicine (IUF) 120-hour Neuronal Morphology Assay for Neurite Length (NPC4) (AID 2284302)
How it was run: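 hNPC spheres (0.3 mm, fetal brain GW 16-19) on PDL/laminin, DMEM:F12 3:1 + 1% N2, 37C 5% CO2; 7 concs + solvent control, day 0-5, half medium change d3; fix 120 h, TUBB3 ICC, mean neurite length um vs DMSO.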

[23] = IUF_NPC5_oligodendrocyte_differentiation_120hr: Leibniz Research Institute for Environmental Medicine (IUF) 120-hour Oligodendrocyte Differentiation Assay (NPC5) (AID 2284304; active = hit-call score of the fitted dose curve at least 0.9, where 1 is the maximum;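 note: primary human fetal neural progenitor spheres plated to migrate and differentiate; share of O4-positive cells among Hoechst nuclei found by CNN image analysis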)
How it was run: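 hNPC spheres, fetal cortex GW 16-19; PDL/laminin, DMEM:F12 3:1 + 1% N2, 37C/5% CO2; 7 concentrations + solvent control, 5 d exposure, half-change day 3. Readout: %O4+ of Hoechst+ nuclei in migration area, CNN classification; DMSO baseline.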

[24] = IUF_NPC2-5_cytotoxicity_72hr: Cytotoxicity Assessment at 72 hours in the Leibniz Research Institute for Environmental Medicine (IUF) Neural Progenitor Cell Migration and Differentiation Assay for Cytotoxicity (NPC2-5) (AID 2284306; active = hit-call score of the fitted dose curve at least 0.9, where 1 is the maximum;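 note: LDH release into supernatant measured by resorufin fluorescence marking membrane damage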)
How it was run: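 hNPC spheres (0.3 mm), PDL/laminin, DMEM/F12 3:1 + 1% N2; cpd from d0, 7 concs + SC, DMSO max 0.1%; half-medium refresh d3. Readout: supernatant LDH via resorufin fluorescence (RFU), 72 h; gain-of-signal fit.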

[25] = IUF_NPC2-5_cytotoxicity_120hr: Cytotoxicity Assessment at 120 hours in the Leibniz Research Institute for Environmental Medicine (IUF) Neural Progenitor Cell Migration and Differentiation Assay (NPC2-5) (AID 2284307; active = hit-call score of the fitted dose curve at least 0.9, where 1 is the maximum;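 note: LDH released into supernatant as membrane damage marker via resorufin fluorescence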)
How it was run: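 hNPC spheres on PDL/laminin, N2 medium, 37C; 7 concs + solvent control, DMSO ≤0.1%; 5-day exposure, half medium changed day 3. LDH in supernatant at 120 h, resazurin→resorufin fluorescence, gain-of-signal.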

[26] = IUF_NPC2-5_cell_number_120hr: Cell Number Assessment at 120 hours in the Leibniz Research Institute for Environmental Medicine (IUF) Neural Progenitor Cell Migration and Differentiation Assay (NPC2-5) (AID 2284308);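 note: count of Hoechst-stained nuclei in migration zone around plated human neural progenitor spheres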
How it was run: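 Hoechst-stained nuclei within the migration area were counted by automated high content imaging after 120 h. Single hNPC spheres differentiated on poly-D-lysine/laminin in DMEM/F12 (3:1) with 1% N2, compound present throughout, DMSO ≤0.1%.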

[27] = IUF_NPC2-5_viability_120hr: Viability Assessment at 120 hours in the Leibniz Research Institute for Environmental Medicine (IUF) Neural Progenitor Cell Migration and Differentiation Assay (NPC2-5) (AID 2284312)
How it was run: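 Human fetal neural progenitor spheres (0.3 mm) plated on poly-D-lysine/laminin in N2 differentiation medium, exposed 120 h with half-medium refresh at day 3. Viability by alamar blue resazurin fluorescence; 7 concentrations, DMSO max 0.1%.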

[28] = IUF_NPC1_cytotoxicity_72hr: Cytotoxicity Assessment at 72 hours in the Leibniz Research Institute for Environmental Medicine (IUF) Neural Progenitor Cell Proliferation Assay (NPC1) (AID 2284332; active = hit-call score of the fitted dose curve at least 0.9, where 1 is the maximum;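 note: rising LDH signal means more cytotoxicity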)
How it was run: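 Membrane-integrity loss is scored from LDH released into the medium, detected as resorufin fluorescence, with activity fitted upward relative to baseline. Test material stays on human fetal-derived progenitor spheres for 72 h.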

Measured: AC50

C[C@@H]1C[C@H]2[C@@H]3CCC4=CC(=O)C=C[C@]4(C)[C@@]3(F)[C@@H](O)C[C@]2(C)[C@@]1(O)C(=O)CO
active: [4] 90.1 nM | [8] 21100 nM | [25] 24 nM
inactive: all other assays above

— PubChem BioAssay (EPA / NIEHS)
